Screening results from PubChem.
CYP2C19 activ: activators of human cytochrome P450 2C19. recombinant CYP2C19, luciferin-H EGE luminescence; active compounds read high; 0 = fully inhibited enzyme, 1 = untreated enzyme. activation factor at 5 µM. 96,000 tested, under 10 active;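 active means activation factor of at least 2 at 5 µM in the primary screen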;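 further: 0 = wells with 2.5 mM tranylcypromine and 1 = vehicle-only wells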
CYP2C9 act: increases human cytochrome P450 2C9 activity; activation factor at 5 µM; actives 1.4% (n = 96,000); recombinant CYP2C9, luciferin-H conversion, luminescence; active compounds read high; factor 1 = untreated enzyme, 0 = blocked; AID 1024;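 active means activation factor of 2 or more for CYP2C9 at a 5 µM dose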;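 further: 0 = sulfaphenazole-blocked wells and 1 = vehicle-only wells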
Target sequence (P11712 whole entry, looked up): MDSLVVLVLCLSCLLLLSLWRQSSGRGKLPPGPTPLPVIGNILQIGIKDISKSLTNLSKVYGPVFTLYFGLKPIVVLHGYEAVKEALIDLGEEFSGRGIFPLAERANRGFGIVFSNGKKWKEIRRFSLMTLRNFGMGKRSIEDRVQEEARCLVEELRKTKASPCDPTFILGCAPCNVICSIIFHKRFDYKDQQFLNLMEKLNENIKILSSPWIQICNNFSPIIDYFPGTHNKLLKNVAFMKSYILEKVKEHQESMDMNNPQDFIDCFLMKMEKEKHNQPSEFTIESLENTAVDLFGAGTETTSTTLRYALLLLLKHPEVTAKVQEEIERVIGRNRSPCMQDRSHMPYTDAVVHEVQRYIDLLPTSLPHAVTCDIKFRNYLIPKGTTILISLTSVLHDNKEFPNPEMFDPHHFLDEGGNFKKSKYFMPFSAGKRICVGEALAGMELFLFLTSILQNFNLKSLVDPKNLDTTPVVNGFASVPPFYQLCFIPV
CD11b adhes inh: CD11b/CD18-fibrinogen binding inhibition; P05107+P11215; K562 CD11b/CD18 adhesion to fibrinogen, ATPlite luminescence; Mn2+ added to activate the integrin; inhibition, % at 10 µM; actives 0.54% (n = 93,000); AID 1497;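 active means primary inhibition of 50% or more at 10 µM, then 40% or more on retest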
CYP2C9 inhib: blocks human cytochrome P450 2C9; actives 20% (n = 96,000); CYP2C9 Supersomes, luciferin-H conversion, luminescence; P11712; AID 777; inhibition, % at 5 µM;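 active means blocking of liver enzyme CYP2C9 beyond about 50% at 5 µM, limit read from the data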
CYP2C19 inhib: inhibitors of human CYP2C19 | P33261 | CYP2C19 Supersomes, luciferin-H EGE luminescence, 30 min | inhibition, % at 5 µM | actives 21% (n = 96,000) | AID 778;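 active means CYP2C19 inhibition above a set limit at 5 µM in the primary screen, cut at about 50% in these data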;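 further: plate controls were negative control wells for no effect and 2.5 mM tranylcypromine positive control for full effect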
CD11b adhes enh: enhancers of human CD11b/CD18 binding to fibrinogen; activation, % at 10 µM; P05107+P11215; K562 CD11b/CD18 adhesion to fibrinogen, ATPlite luminescence; actives 0.07% (n = 93,000);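 active means 10 µM primary screen giving 50% or more activity, confirmed by 40% or more on retest at that dose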
* = called active by the depositor; . = not tested or not shown. Shown are actives, neighbours in structure and some others; about 28% of the full set was active somewhere.

SMILES | CYP2C19 activ | CYP2C9 act | CD11b adhes inh | CYP2C9 inhib | CYP2C19 inhib | CD11b adhes enh
O=S(=O)(c1ccccc1)N1N=C(c2cccs2)CC1c1ccc(Br)cc1 (stereo not given) | 0.8 | 0.5 | . | 52* | 21 | .
CC(SCCc1ccccn1)C(=O)O (stereo not given) | 0.8 | 1.1 | -6 | -7 | 16 | -1
Cc1cccc(C)c1NS(=O)(=O)c1ccc(F)cc1 | 0 | 0.3 | -19 | 75* | 99* | 6
CCCCSC(=S)N(C)C1CCS(=O)(=O)C1 (stereo not given) | 0.5 | 0.7 | . | 29 | 49 | .
Cc1ccc2cc(CN(CCCO)S(=O)(=O)c3cccc4nsnc34)c(=O)[nH]c2c1 | 1 | 0 | -6 | 100* | 1 | 7
CCN(CC(=O)Nc1ccc2c(c1)OCCO2)Cc1cc(=O)oc2c(C)c(C)ccc12 | 0.1 | 0.2 | 33 | 84* | 92* | 0
CC(=O)c1c(C)[nH]c(C(=O)N2CCc3ccccc32)c1C | 0.3 | 0.3 | -8 | 69* | 69* | -4
COc1cnc(SCc2ccc(Cl)cc2Cl)nc1Cl | 0.9 | 1 | -8 | 4 | 9 | -8
Cc1cc(C)n2cc(CSc3nnnn3-c3ccccc3)nc2n1 | 1 | 1.2 | -10 | -20 | 4 | -3
CCOC(=O)C(C(=O)OCC)C(CC(=O)C1CC1)c1ccccc1 (stereo not given) | 0.8 | 1 | -19 | 1 | 19 | 0
COc1ccc(C(=O)CSc2nnc(-c3ccc(S(=O)(=O)N4CCOCC4)cc3)o2)cc1 | 0.9 | 0.9 | 14 | 8 | 6 | 9
CCn1c(SCC(=O)Nc2nc(C)cs2)nnc1-c1ccco1 | 0.6 | 1 | -19 | 3 | 38 | 7
COc1ccccc1N1CCN(C(=O)c2nn(-c3ccccc3OC)c(=O)c3ccccc23)CC1 | 0.5 | 0.4 | 33 | 58* | 49 | -4
CCN(CC)c1nc2c(s1)C(=O)CC(C)(C)C2 | 0.5 | 1 | 2 | -4 | 48 | 2
O=C(Nc1ccc(Cl)cc1)NC1CCCc2ccccc21 (stereo not given) | 0.7 | 0.9 | . | 10 | 32 | .
COc1cccc(-c2nnc3n2N=C(c2cc(OC)ccc2OC)CS3)c1 | 0.3 | 0.4 | . | 57* | 72* | .
CC(=O)Nc1ccc(S(=O)(=O)n2cnc3ccccc32)cc1 | 0.7 | 0.9 | 4 | 13 | 31 | -3
CCCc1nc(SCC(=O)N2c3ccccc3CC2C)c2c(C)c(C)sc2n1 (stereo not given) | 0.4 | 0.1 | 18 | 94* | 64* | -1
CN(C)c1ccc(NC(=O)/C=C/c2c(Cl)cccc2Cl)cc1 | . | . | 1 | . | . | -4
O=c1cc(CN2CCc3ccccc32)nc2sccn12 | 0.4 | 0.3 | -12 | 67* | 57* | 7
COc1ccccc1NS(=O)(=O)c1cccc(C(=O)NN)c1 | 0 | 1.2 | -14 | -19 | 97* | 3
CCc1cccc2c(C#N)cn(CC(=O)NCc3ccco3)c12 | 0.5 | 0.9 | 13 | 14 | 51* | -2
CCC(=O)Nc1cccc(NC(=S)NC(=O)c2ccccc2Cl)c1 | 0.7 | 2.5* | . | -154 | 28 | .
CC(C)OCCCNC(=O)CCSc1ccc(Cl)cc1 | 0.4 | 0.2 | -7 | 78* | 63* | 1
N#CCCN1CCN(S(=O)(=O)c2ccc(S(=O)(=O)NCC3CCCO3)cc2)CC1 (stereo not given) | 1.2 | 0.9 | -21 | 6 | -23 | -2
SMILES | CYP2C19 activ | CYP2C9 act | CD11b adhes inh | CYP2C9 inhib | CYP2C19 inhib | CD11b adhes enh
Cc1occc1C(=O)n1cnc2ccccc21 | 1.2 | 1.2 | 15 | -19 | -15 | -1
Cc1c(C)n(C(=O)CSc2nccn2C)c2ccccc12 | 0.2 | 1.2 | -11 | -16 | 79* | -2
COc1ccccc1CNC(=O)c1ccccc1NS(C)(=O)=O | 0.7 | 0.3 | -1 | 75* | 33 | 7
O=S(=O)(NC12CC3CC(CC(C3)C1)C2)c1ccc(F)cc1 | 0.1 | 0.2 | 4 | 83* | 88* | -4
S=c1[nH]nc(COc2ccc(Cl)cc2)o1 | 1.1 | 0.9 | 3 | 14 | -11 | -1
Oc1cccc(C=NCc2ccccc2)c1O | 1 | 0.7 | -17 | 26 | -2 | -3
c1csc(-c2cnc3n2CCCC3)c1 | 0.6 | 1.4 | -4 | -44 | 40 | -3
N#Cc1nc(COc2ccccc2)oc1N1CCCCCC1 | 0.9 | 0.8 | 2 | 23 | 15 | 20
Cc1ccc(CN(c2ccc(C(=O)NCc3ccc4c(c3)OCO4)cc2)S(C)(=O)=O)cc1 | 1.1 | 0.8 | -17 | 22 | -13 | 0
Cc1ccc2[nH]c3c(N4CCOCC4)ncnc3c2c1 | 0.9 | 0.7 | 3 | 33 | 12 | -3
Cc1cc(C)n(C(=O)c2ccc(NC(=O)C3COc4ccccc4O3)cc2)n1 (stereo not given) | 0.6 | 1.7 | -1 | -67 | 45 | 4
COC(=O)NC(NC(=S)Nc1ccccc1OC)C(Cl)(Cl)Cl (stereo not given) | . | . | 3 | . | . | 0
CC(NCc1ccccc1)C1COc2ccccc2O1 (stereo not given) | 0.5 | 0.9 | -52 | 6 | 52* | -1
COc1ccc(C(C)=O)cc1CSCCC#N | 0.9 | 1 | -3 | 3 | 8 | -5
COc1ccc(OCC(=O)N2CCN(C(=O)c3ccco3)CC2)cc1 | 0.9 | 0.9 | -14 | 8 | 8 | -5
c1ccc(C2=Nn3c(nnc3-c3cc(-c4ccccc4)n[nH]3)SC2)cc1 | 1.1 | 1.2 | 5 | -16 | -15 | 6
CC(C)(Oc1ccc(Cl)cc1)C(=O)OCC(=O)N1CCCC1 | 0.7 | 0.9 | 3 | 10 | 28 | -2
O=C(CN1C(=O)NC2(CCCCC2)C1=O)NC1CCCc2ccccc21 (stereo not given) | . | . | -4 | . | . | -2
Clc1ccc2nc(-c3ccc(Br)s3)cn2c1 | 0.5 | 0.7 | 12 | 29 | 47 | -8
O=S(=O)(c1cc(Cl)ccc1Br)N1CCOCC1 | 0.6 | 2.9* | -14 | -191 | 39 | 1
COc1ccc(NC2=NCC(=O)N2Cc2cccs2)cc1 | 0.6 | 0.7 | . | 28 | 37 | .
O=C(Nc1ccccc1)c1ccc(S(=O)(=O)N2CCCC2)cc1 | 1 | 0.7 | 6 | 34 | 1 | -2
Cc1cc(-c2nnco2)c(C)n1-c1ccc(F)cc1 | 0.4 | 0.9 | -18 | 10 | 58* | 8
Cc1cc(OC(=O)CNC(=O)OC(C)(C)C)c2c(C)cc(=O)oc2c1 | 0.8 | 1.9 | -1 | -88 | 17 | 1
